Experimental data reported in PubChem BioAssay (NCATS).
Results filed as inconclusive are left out. The source made the active and inactive calls. Unless noted, calls follow the shape of the dose curve; as a rule, active = well fitted curve in either direction with a large enough effect (not every such curve was filed as active); inconclusive = small, poorly fitted or top-dose-only effect, or another doubt; inactive = flat fitted curve, though single readings scatter.

Assays:
[1] = target: Lysosomal acid glucosylceramidase (Homo sapiens) (UniProt P04062); test: Glucocerebrosidase-p2 (AID 348; in the data active = potency below about 10 µM; also: potency is read from the fitted curve at half-maximal effect); conditions: purified GBA, blue fluorogenic substrate, 40 min
Sequence of Lysosomal acid glucosylceramidase (Homo sapiens) (P04062 whole entry, looked up): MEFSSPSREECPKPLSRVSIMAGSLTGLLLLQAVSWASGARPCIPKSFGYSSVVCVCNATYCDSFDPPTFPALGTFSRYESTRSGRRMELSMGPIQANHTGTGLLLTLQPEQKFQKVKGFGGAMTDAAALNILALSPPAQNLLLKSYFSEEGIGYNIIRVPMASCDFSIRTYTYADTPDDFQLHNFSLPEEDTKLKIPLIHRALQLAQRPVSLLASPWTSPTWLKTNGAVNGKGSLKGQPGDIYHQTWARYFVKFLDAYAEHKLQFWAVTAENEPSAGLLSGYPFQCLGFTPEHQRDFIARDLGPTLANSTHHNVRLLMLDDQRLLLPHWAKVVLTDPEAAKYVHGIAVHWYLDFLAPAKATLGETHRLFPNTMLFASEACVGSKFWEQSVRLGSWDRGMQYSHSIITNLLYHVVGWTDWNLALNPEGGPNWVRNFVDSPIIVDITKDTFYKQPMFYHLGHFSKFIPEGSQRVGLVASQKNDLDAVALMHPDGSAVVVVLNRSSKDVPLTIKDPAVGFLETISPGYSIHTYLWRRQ
How it was run: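 Normal human glucocerebrosidase (0.2 nM) with blue fluorogenic substrate (80 uM final) in citrate/phosphate pH 5.9 with 10mM sodium taurocholate, 0.01% tween-20; 40 min RT, NaOH/glycine stop; fluorescence Ex 365/Em 440; AC50 from a titration from 0.6 nM upwards.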

[2] = AP1 Signaling Pathway (AID 357); conditions: ME-180 AP-1-bla reporter, EGF-induced, beta-lactamase ratio, 5 h; at 7.69 µM (top of the series) unless noted;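 also: ME-180 reporter cells stimulated with EGF at its EC50 level; % is scaled to controls: 0 for no effect and ±100 for the full control effect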
How it was run: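 Cells are seeded overnight, exposed to compound titrations and an EC50 level of EGF for 5 hours at 37 °C, then loaded with CCF4 dye for 2.5 hours. Beta-lactamase activity under the AP-1 element is read as a blue/green ratio.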

[3] = target: Cytochrome P450 1A2 (Homo sapiens) (UniProt P05177); test: p450-cyp1a2 (AID 410; calls by dose curve; also: potency is read from the fitted curve at half-maximal effect;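 as to activity change, negative = inhibition: -100% = full effect of reference inhibitor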)
Sequence of Cytochrome P450 1A2 (Homo sapiens) (P05177 whole entry, looked up): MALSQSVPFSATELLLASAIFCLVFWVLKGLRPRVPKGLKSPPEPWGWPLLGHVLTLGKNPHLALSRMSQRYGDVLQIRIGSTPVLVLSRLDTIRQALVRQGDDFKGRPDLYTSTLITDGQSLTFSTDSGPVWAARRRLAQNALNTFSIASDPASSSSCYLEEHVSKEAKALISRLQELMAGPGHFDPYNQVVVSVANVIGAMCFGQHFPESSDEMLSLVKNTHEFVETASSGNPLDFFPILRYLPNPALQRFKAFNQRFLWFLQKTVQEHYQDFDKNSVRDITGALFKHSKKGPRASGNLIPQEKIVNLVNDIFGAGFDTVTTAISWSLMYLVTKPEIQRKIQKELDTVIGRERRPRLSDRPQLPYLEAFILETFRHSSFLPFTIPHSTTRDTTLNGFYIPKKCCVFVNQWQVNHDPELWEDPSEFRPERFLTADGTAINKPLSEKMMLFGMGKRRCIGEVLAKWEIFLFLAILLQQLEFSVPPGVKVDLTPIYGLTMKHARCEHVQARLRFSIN
How it was run: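 O-Demethylation of luciferin 6' methyl ether by human CYP1A2 is monitored as luciferase luminescence. Substrate sits at Km (100uM); enzyme is 20nM. Values are scaled to 57 uM furafylline as maximal inhibition.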

[4] = NFAT Signaling Pathway (AID 444); conditions: Jurkat NFAT-bla M1, carbachol, beta-lactamase ratio, 5 h; at 7.69 µM (top of the series) unless noted;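 also: carbachol stimulus at about its EC50 of 1 µM final; % is scaled to controls: 0 for no effect and ±100 for the full control effect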
How it was run: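 Read-out: CCF4 FRET ratio (460 nm/530 nm) after 1 h RT dye loading, used for %activity and AC50 from titration series. Cells: Jurkat NFAT-β-lactamase/M1 line, treated with compound plus 1 uM carbachol for 5 h, 37 °C.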

[5] = Stat Signaling Pathway (AID 446); conditions: ME-180 (cervical carcinoma) SIE beta-lactamase reporter, IL-6 stimulated, 5 h; at 7.69 µM (top of the series) unless noted;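 also: ME-180 cervical cancer cells given 40 pM IL-6 alongside compound; SIE-controlled beta-lactamase reporter measured as 460/530 nm FRET emission ratio; % is scaled to controls: 0 for no effect and ±100 for the full control effect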
How it was run: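 FRET read-out (405 nm excitation, 460/530 nm emission) of a beta-lactamase reporter under a STAT-inducible element in ME-180 cervical carcinoma cells. Cells with compound receive 40 pM IL-6 for 5 h. Values are normalised to AC90 stimulation and AC90 JAK-inhibitor controls.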

[6] = target: Glucocorticoid receptor (Homo sapiens) (UniProt P04150); test: GR-GFP Redistribution (AID 450;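 active = compounds whose dose series gives a full or clear partial fitted curve of increased nuclear translocation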; also: potency is read from the fitted curve at half-maximal effect); conditions: U2OS GR-GFP nuclear translocation, laser cytometry, 2 h
Sequence of Glucocorticoid receptor (Homo sapiens) (P04150 whole entry, looked up, the tested form may be a part): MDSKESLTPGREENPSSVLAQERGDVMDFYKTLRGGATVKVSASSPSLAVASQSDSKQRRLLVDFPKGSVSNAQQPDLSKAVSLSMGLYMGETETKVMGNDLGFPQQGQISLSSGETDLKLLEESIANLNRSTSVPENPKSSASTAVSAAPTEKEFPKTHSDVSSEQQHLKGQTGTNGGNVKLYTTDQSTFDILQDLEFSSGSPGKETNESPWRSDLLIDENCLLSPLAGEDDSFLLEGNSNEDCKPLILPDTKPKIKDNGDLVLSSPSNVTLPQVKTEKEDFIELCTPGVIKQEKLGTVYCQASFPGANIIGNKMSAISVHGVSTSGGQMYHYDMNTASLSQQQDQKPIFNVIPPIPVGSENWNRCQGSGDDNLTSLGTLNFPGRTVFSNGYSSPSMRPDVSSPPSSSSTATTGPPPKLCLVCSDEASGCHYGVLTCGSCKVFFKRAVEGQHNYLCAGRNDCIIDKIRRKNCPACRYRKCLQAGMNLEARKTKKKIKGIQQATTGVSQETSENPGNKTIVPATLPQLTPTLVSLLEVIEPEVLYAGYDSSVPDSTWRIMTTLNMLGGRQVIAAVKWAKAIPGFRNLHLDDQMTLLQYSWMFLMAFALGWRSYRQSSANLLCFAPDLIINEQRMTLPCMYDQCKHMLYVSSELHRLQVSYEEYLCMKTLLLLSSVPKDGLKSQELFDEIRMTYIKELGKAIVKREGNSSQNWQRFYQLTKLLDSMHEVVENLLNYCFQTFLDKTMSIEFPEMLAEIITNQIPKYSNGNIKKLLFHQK

[7] = target: Mitogen-activated protein kinase 10 (Mus musculus) (UniProt Q61831); test: JNK3 AlphaScreen Assay (AID 530);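 also: kinase came from lysate of stimulated human HepG2 cells; signal reports phosphorylation of biotinylated GST-cJun 1-79 at Ser73 with 10 µM ATP; % is scaled to controls: 0 for no effect and ±100 for the full control effect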
How it was run: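 qHTS titrations with 15 min compound pre-incubation before adding ATP (10 uM final). Read-out: AlphaScreen of Ser73-phosphorylated biotin-GST-cJun using HepG2 lysate JNK3 activated by IL-1β and TNFα.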

[8] = target: Cytochrome P450 3A4 (Homo sapiens) (UniProt P08684); test: qHTS Assay for Activators of Cytochrome P450 3A4 (AID 885; active = well fitted curve in the direction sought with a large enough effect; an effect the other way counts as inactive or inconclusive; also: nearly all actives have a fitted effect of over 65% in size)
Sequence of Cytochrome P450 3A4 (Homo sapiens) (P08684 whole entry, looked up): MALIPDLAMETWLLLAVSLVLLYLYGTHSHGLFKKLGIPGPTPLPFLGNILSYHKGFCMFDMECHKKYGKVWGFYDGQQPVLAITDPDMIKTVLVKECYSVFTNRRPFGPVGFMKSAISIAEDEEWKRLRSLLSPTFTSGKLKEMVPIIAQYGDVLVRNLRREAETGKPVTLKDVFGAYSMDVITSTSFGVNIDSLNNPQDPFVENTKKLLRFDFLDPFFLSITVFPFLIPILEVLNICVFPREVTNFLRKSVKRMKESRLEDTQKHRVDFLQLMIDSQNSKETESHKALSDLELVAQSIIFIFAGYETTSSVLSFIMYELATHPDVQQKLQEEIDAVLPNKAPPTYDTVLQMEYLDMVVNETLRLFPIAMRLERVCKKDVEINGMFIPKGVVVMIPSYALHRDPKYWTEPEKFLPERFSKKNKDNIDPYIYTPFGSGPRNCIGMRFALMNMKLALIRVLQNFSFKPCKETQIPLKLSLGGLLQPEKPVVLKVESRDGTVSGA
How it was run: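 Luminescent readout of luciferin formed from 25 uM Luciferin-PPXE (KM level) by 20 nM CYP3A4 in 200 mM KPO4, with 60 min NADPH-driven reaction at room temperature after 10 min compound exposure. Ketoconazole (57 uM) defined 100% inhibition.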

[9] = qHTS Assay for Lipid Storage Modulators (AID 1519; calls by dose curve); conditions: Drosophila S3 cells, BODIPY lipid droplet/cell ratio, laser cytometry, cells loaded with oleic acid; for activity change, negative = inhibition: at 57.5 µM (top of the series)
How it was run: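 Cells seeded at 5,000 per well were treated with compounds over a concentration series and loaded with oleic acid (400 uM, as added). Lipid droplet fluorescence (488 nm excitation, 500-530 nm channel) was read by laser-scanning cytometry and normalized to 20 uM Triacsin C.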

[10] = target: Dual specificity protein kinase CLK4 (Homo sapiens) (UniProt Q9HAZ1); test: qHTS Assay for Inhibitors of CDC-like Kinase 4 (Kinase-Glo Assay) (AID 1770; active = well fitted curve in the direction sought with a large enough effect; an effect the other way counts as inactive or inconclusive; also: nearly all actives have a fitted effect of over 65% in size; also: potency is read from the fitted curve at half-maximal effect)
Sequence of Dual specificity protein kinase CLK4 (Homo sapiens) (Q9HAZ1 whole entry, looked up): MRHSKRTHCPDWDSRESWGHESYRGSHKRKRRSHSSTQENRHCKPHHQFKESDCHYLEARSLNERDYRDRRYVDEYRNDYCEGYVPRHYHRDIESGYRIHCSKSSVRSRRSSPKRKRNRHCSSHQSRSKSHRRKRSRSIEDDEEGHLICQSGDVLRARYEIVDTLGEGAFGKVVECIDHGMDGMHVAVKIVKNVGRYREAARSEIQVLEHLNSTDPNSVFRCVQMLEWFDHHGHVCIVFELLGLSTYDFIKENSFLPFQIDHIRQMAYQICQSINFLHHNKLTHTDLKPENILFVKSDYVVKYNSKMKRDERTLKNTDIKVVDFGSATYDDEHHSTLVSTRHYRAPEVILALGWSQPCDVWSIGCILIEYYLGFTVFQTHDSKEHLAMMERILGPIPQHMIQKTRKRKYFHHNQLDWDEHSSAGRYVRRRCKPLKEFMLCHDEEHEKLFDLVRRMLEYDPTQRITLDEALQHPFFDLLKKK
How it was run: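 25 nM Clk4 with 100 uM RS repeat peptide and 1 uM ATP (final) in Tris pH7.5, 10 mM MgCl2, 4.5 h at room temperature. Remaining ATP measured by Kinase-Glo luciferase luminescence.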

[11] = target: Dual specificity protein kinase CLK4 (Homo sapiens) (UniProt Q9HAZ1); test: qHTS Assay for Inhibitors of CDC-like Kinase 4 (ADP-FP Assay) (AID 1795; active = well fitted curve in the direction sought with a large enough effect; an effect the other way counts as inactive or inconclusive; also: nearly all actives have a fitted effect of over 60% in size; also: potency is read from the fitted curve at half-maximal effect)
How it was run: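 Recombinant Clk4 (6.25 nM) phosphorylated 100 uM RS repeat peptide with 1 uM ATP in 25 mM Tris pH 7.5, 10 mM MgCl2, 0.5 mM EGTA, 2.5 mM DTT, 0.01% Triton X-100 for 1 h. ADP was detected by Transcreener ADP2 competitive fluorescence polarization after 30 min at room temperature.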

[12] = target: Ubiquitin carboxyl-terminal hydrolase 1 (Homo sapiens) (UniProt O94782); test: Inhibitors of USP1/UAF1: Pilot qHTS (AID 504865; active = well fitted curve in the direction sought with a large enough effect; an effect the other way counts as inactive or inconclusive;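 also: rhodamine fluorescence freed from ubiquitin-rhodamine substrate followed over time; top concentration of the series differs between compounds; % is scaled to controls: 0 for no effect and ±100 for the full control effect; nearly all actives have a fitted effect of over 35% in size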)
Sequence of Ubiquitin carboxyl-terminal hydrolase 1 (Homo sapiens) (O94782 whole entry, looked up): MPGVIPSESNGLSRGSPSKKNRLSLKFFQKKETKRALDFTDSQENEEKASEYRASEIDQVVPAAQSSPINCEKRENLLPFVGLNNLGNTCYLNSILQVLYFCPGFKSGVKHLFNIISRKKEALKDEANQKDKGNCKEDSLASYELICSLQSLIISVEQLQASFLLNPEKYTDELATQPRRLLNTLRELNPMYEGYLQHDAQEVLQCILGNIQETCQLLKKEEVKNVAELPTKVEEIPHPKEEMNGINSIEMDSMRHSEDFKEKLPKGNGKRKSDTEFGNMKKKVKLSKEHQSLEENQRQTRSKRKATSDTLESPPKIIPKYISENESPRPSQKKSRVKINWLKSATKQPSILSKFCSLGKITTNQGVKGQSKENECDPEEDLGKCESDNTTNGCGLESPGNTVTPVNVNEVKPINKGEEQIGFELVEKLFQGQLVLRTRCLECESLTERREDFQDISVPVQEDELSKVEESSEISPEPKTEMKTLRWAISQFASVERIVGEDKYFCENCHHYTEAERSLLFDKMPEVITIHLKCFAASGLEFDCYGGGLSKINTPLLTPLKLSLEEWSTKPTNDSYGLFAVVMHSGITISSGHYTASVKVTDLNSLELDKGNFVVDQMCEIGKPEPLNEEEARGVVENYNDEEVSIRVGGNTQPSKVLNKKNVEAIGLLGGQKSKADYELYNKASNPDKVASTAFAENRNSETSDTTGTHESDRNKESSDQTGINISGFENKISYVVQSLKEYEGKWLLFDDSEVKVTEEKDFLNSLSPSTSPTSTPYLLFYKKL
How it was run: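 USP1/UAF1 complex at 1 nM preincubated 15 min at room temperature with compound, then Ub-Rho substrate added at 150 nM final. Fluorescence (480/540 nm) read kinetically in 50 mM HEPES pH 7.8, 0.5 mM EDTA, 1 mM TCEP, 0.1 mg/ml BSA, 0.01% Tween-20.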

[13] = target: Glucocorticoid receptor (Homo sapiens) (UniProt P04150); test: GR-EFC Redistribution (AID 451; calls by dose curve; also: potency is read from the fitted curve at half-maximal effect); conditions: CHO-K1 GR-EFC translocation, beta-gal luminescence, 2 h
How it was run: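 Translocation of GR-ED fusion to nuclear EA restores b-gal, read by luminescence after 1 h room-temperature detection. Engineered CHO-K1 biosensor cells, 1,000/well, exposed 2 h at 37 C to titrations up to 46 uM final.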

[14] = target: 3',5'-cyclic-AMP phosphodiesterase 4B (Homo sapiens) (UniProt Q07343); test: qHTS Assay for Inhibitors of PDE-IV (AID 607; active = well fitted activation curve with a large enough effect in the main read-out, with a control signal flat, not every such curve was filed as active; also: % of control where 0% means no effect)
Sequence of 3',5'-cyclic-AMP phosphodiesterase 4B (Homo sapiens) (Q07343 whole entry, looked up): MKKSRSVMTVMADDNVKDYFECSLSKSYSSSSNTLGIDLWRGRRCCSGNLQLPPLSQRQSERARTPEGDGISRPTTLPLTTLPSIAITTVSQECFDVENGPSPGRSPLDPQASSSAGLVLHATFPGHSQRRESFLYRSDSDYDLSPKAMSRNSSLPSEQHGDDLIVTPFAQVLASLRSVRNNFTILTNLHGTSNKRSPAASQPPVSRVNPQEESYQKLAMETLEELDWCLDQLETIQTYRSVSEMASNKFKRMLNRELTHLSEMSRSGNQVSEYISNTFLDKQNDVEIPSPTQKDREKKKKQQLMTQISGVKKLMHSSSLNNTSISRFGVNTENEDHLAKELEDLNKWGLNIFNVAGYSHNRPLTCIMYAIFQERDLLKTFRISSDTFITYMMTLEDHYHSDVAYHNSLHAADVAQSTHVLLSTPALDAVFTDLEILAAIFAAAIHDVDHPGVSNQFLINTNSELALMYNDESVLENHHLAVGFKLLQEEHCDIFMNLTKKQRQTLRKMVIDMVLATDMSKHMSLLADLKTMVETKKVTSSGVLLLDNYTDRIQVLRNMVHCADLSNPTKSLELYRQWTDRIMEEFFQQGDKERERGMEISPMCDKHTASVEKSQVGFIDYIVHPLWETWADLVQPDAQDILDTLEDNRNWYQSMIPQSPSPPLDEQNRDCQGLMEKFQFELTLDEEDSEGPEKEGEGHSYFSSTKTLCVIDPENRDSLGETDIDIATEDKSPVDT
How it was run: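 Cell-based read-out of cAMP via a modified cyclic nucleotide-gated channel and membrane potential dye (535/590 nm) in HEK293 cells expressing PDE4 endogenously. Compounds tested up to 22.9 uM final; 100 uM RO 20-1724 reference.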

[15] = target: Cytochrome P450 2C9 (Homo sapiens) (UniProt P11712); test: qHTS Assay for Inhibitors and Substrates of Cytochrome P450 2C9 (AID 883; active = well fitted curve in the direction sought with a large enough effect; an effect the other way counts as inactive or inconclusive; also: potency is read from the fitted curve at half-maximal effect; nearly all actives have a fitted effect of over 60% in size)
Sequence of Cytochrome P450 2C9 (Homo sapiens) (P11712 whole entry, looked up): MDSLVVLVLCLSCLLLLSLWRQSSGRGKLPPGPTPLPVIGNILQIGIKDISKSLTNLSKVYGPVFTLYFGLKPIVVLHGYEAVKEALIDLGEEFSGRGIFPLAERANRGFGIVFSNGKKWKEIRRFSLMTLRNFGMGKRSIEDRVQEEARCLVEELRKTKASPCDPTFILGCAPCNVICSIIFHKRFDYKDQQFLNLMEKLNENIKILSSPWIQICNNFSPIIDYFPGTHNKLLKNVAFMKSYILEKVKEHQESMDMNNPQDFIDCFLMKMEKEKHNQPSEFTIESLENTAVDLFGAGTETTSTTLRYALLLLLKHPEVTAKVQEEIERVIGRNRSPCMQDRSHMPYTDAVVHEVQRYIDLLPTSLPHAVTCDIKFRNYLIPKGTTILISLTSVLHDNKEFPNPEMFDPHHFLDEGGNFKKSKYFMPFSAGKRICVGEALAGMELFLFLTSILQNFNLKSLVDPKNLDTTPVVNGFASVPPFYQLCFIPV
How it was run: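 Inhibition of CYP2C9 is scored as loss of luminescence, with 57uM sulphaphenazole defining 100% inhibition. Substrate Luciferin-H is used at 100uM, equal to its KM; enzyme at 10nM in 25mM KPO4, 60 min at 37C with NADPH regeneration.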

[16] = target: Cytochrome P450 3A4 (Homo sapiens) (UniProt P08684); test: qHTS Assay for Inhibitors and Substrates of Cytochrome P450 3A4 (AID 884; active = well fitted curve in the direction sought with a large enough effect; an effect the other way counts as inactive or inconclusive; also: % is scaled to controls: 0 for no effect and ±100 for the full control effect; nearly all actives have a fitted effect of over 50% in size)
How it was run: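 Luminescent readout of luciferin produced by CYP3A4 (20 nM) dealkylation of Luciferin-PPXE, 25 uM (its KM). NADPH-driven reaction ran 60 min at RT after 10 min compound preincubation; data scaled to 57 uM ketoconazole as 100% inhibition.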

[17] = target: Dual specificity protein kinase CLK4 (Homo sapiens) (UniProt Q9HAZ1); test: qHTS Assay for Inhibitors of CDC-like Kinase 4 (ADP-Glo Assay) (AID 1771; active = well fitted curve in the direction sought with a large enough effect; an effect the other way counts as inactive or inconclusive; also: % is scaled to controls: 0 for no effect and ±100 for the full control effect; nearly all actives have a fitted effect of over 70% in size)
How it was run: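 Compounds are pin-transferred onto substrate mix (100 uM RS peptide, 1 uM ATP), then 25 nM Clk4 is added. After 1 hr at room temperature, ADP-Glo reagent runs 45 min, detection reagent 30 min, then luminescence is read.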

[18] = measured here: cell count channel max response
[19] = measured here: lipid channel max response

Row | SMILES | Potency [1] | activity change, negative = inhibition [2] | Potency [3] | activity change, negative = inhibition [4] | activity, negative = inhibition [5] | Potency [6] | outcome [7] | Potency [8] | activity change, negative = inhibition [9] | max response [9, 18] | max response [9, 19] | Potency [10] | Potency [11] | Potency [12] | Potency [13] | Potency [14] | Potency [15] | Potency [16] | Potency [17]
1 | O=c1cnc2cnc(N3CCOCC3)nc2n1CCc1ccccc1 | > 11.4 µM (inactive) | -4.12% (inactive) | 3.16 µM (active) | -13.2% (inactive) | -10.2% (inactive) | > 9.22 µM (inactive) | inactive | inactive | 3.67% (inactive) | 1.44% | 3.8% | 7.08 µM (active) | 8.91 µM (active) | inactive | – | – | – | – | –
2 | COCC(=O)N1CCC[C@@]2(CCN(C(=O)Nc3ccc(OC)cc3)C2)C1 | > 11.4 µM (inactive) | -7.62% (inactive) | inactive | 11.4% (inactive) | 6.35% (inactive) | – | inactive | – | 0.357% (inactive) | 1.93% | 5.76% | – | – | – | > 46 µM (inactive) | inactive | – | – | –
3 | CC(=O)N1CCC[C@@]2(CCN(Cc3cc(C(F)(F)F)cc(C(F)(F)F)c3)C2)C1 | > 11.4 µM (inactive) | -5.47% (inactive) | – | 20.4% (inactive) | -6.41% (inactive) | – | – | – | 5.56% (inactive) | 8.88% | 18.9% | – | – | – | > 46 µM (inactive) | inactive | – | – | –
4 | N#Cc1cccc(-c2nc3cnc(Oc4cccc(Cl)c4)nc3n(C3CC3)c2=O)c1 | > 11.4 µM (inactive) | -1.53% (inactive) | 2.51 µM (active) | 12.5% (inactive) | -10.1% (inactive) | > 9.22 µM (inactive) | inactive | – | -3.65% (inactive) | 11% | 8.29% | inactive | inactive | inactive | > 46 µM (inactive) | inactive | 3.16 µM (active) | inactive | inactive
